The text below walks through data of PubChem BioAssay (NCI).

The structures appear in SMILES notation. About 83,000 compounds went through this panel and 20% of them were active in at least one assay; those are over-represented in the sample as a whole.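 Results are percent growth after 48 hours of single-concentration exposure. 100 means growth as in untreated cells, lower positive values show inhibition; negative values down to -100 show cell death.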 A number with no mark means an inactive call. Active and inactive are the calls of the source. How the source made its calls: active means growth percent below 10; inactive means the rest.

Some test systems named below: NCI-H23 lung; NCI-H322M lung; HOP-62 NSCLC; NCI-H460 lung; HOP-92 NSCLC; NCI-H522 lung; A549/ATCC NSCLC; 786-0 renal; COLO 205 colon; DU-145 prostate; K-562 leukemia; MALME-3M melanoma; MDA-MB-231 breast; RXF 393 renal; SF-268 CNS; SF-295 CNS; SF-539 CNS; UACC-257 melanoma; M14 melanoma.
What all share (assay): NCI-60 one-dose screen, 48 h (100 = growth as untreated, 0 = no growth, -100 = all killed)
Details in all cases: 10 µM unless noted

In the case of `COc1ccc(Nc2ncccc2NC(=O)c2cn(Cc3cccc(Oc4ccccc4)c3)nn2)cc1OC`, the growth with NCI-H23 lung was 76%; in the test with NCI-H322M lung, 83.7%; in the test on HOP-62 NSCLC, 88%; in the test on NCI-H460 lung, 97.4%; in the test on HOP-92 NSCLC, 81.6%; in the test with NCI-H522 lung, 77.1%. Also, the growth in the test with A549/ATCC NSCLC is 86.7%; with 786-0 renal, 90.5%; in the test with COLO 205 colon, 81.4%; with DU-145 prostate, 84%; in the test on K-562 leukemia, 28.7%; in the test on MALME-3M melanoma, 87.4%. Moreover, the growth in the test with MDA-MB-231 breast is 67.9%; in the test with RXF 393 renal, 86.3%; with SF-268 CNS it was 61.7%; in the test on SF-295 CNS, 84.2%; in the test with SF-539 CNS, 95%; with UACC-257 melanoma, 92.4%. The growth in the test on M14 melanoma was 72.5%.

With `COc1ccc2c(c1)c(-c1ccc(-c3cn(C)c4ccc(OC)cc34)[nH]1)cn2C`, the growth with NCI-H23 lung was 34.2%; with NCI-H322M lung it was 71%; in the test with HOP-62 NSCLC, 83.3%; with NCI-H460 lung, 30.1%; with HOP-92 NSCLC, -7.36% (active); with NCI-H522 lung, -47.8% (active). Also, the growth in the test with A549/ATCC NSCLC was 28.8%; in the test on 786-0 renal it was 65%; in the test with COLO 205 colon it was -58.2% (active); with DU-145 prostate, 66.2%; in the test with K-562 leukemia, 0.411% (active); in the test on MALME-3M melanoma, 30.2%. Moreover, the growth with MDA-MB-231 breast was -3.99% (active); with RXF 393 renal, -28.5% (active); in the test on SF-268 CNS, 9.71% (active); in the test with SF-295 CNS it was 44.5%; with SF-539 CNS, -57.3% (active); with UACC-257 melanoma it was 87%. Also, the growth in the test with M14 melanoma is 43.6%.

For the molecule `CCOC(=O)/C=C/c1c(C)[nH]c(=O)[nH]c1=O`, the growth with NCI-H23 lung was 81.2%; in the test with NCI-H322M lung, 136%; in the test on NCI-H460 lung it was 51.7%; with HOP-92 NSCLC, 114%; in the test on NCI-H522 lung it was 59.6%; in the test with A549/ATCC NSCLC, 97.2%. The growth in the test with 786-0 renal is 114%; in the test on COLO 205 colon, 92.6%; in the test with DU-145 prostate, 21%; in the test on K-562 leukemia, 101%; with MALME-3M melanoma, 172%; in the test on MDA-MB-231 breast, 93.1%. Moreover, the growth was 89.3% in the test with RXF 393 renal; 96% in the test on SF-268 CNS; 76.5% in the test on SF-295 CNS; 98.9% in the test on SF-539 CNS; 109% in the test with UACC-257 melanoma; 97.5% with M14 melanoma.

For the molecule `CC(C)c1ccc(C(=O)Nc2sc3cc(O)ccc3c2C#N)cc1`, the growth in the test with NCI-H23 lung is 46.2%; with NCI-H322M lung it was 61.7%; with HOP-62 NSCLC, 41.1%; with NCI-H460 lung, 23%; with HOP-92 NSCLC it was 79.2%; in the test with NCI-H522 lung it was 54.2%. The growth in the test with 786-0 renal is 31.2%; in the test with COLO 205 colon it was 91.8%; in the test on DU-145 prostate it was 50.5%; with K-562 leukemia, 13.8%; with MALME-3M melanoma, 39.2%; with MDA-MB-231 breast it was 46.3%. For the same molecule, the growth was 45.2% in the test on RXF 393 renal; 44.8% with SF-268 CNS; 22.2% with SF-295 CNS; 32.5% in the test with SF-539 CNS; 51.3% in the test on UACC-257 melanoma; 5.43% (active) in the test on M14 melanoma.

As for `COc1ccc(C2=CN3CC=CCC3CC2=O)cc1` (centres undefined), the growth is 106% in the test on NCI-H23 lung; 113% in the test on NCI-H322M lung; 87.8% in the test with HOP-62 NSCLC; 108% in the test with NCI-H460 lung; 92.1% in the test with HOP-92 NSCLC; 66.9% in the test with NCI-H522 lung. The growth with A549/ATCC NSCLC is 75%; with 786-0 renal, 101%; with COLO 205 colon it was 113%; in the test with DU-145 prostate, 100%; with K-562 leukemia, 105%; in the test on MALME-3M melanoma, 116%. The growth in the test with MDA-MB-231 breast is 98.3%; in the test on RXF 393 renal it was 100%; in the test with SF-268 CNS, 101%; in the test on SF-295 CNS it was 104%; in the test on SF-539 CNS, 104%; with UACC-257 melanoma, 71.6%. Also, in the test on M14 melanoma, the growth was 99.5%.

For `CCOC(=O)c1c(C)nc2ccccc2c1/C=C/c1ccc(OC)cc1`, the growth in the test with NCI-H23 lung was 46.3%; in the test with NCI-H322M lung, 95.8%; in the test on HOP-62 NSCLC it was 71.8%; in the test on NCI-H460 lung, 78.1%; with HOP-92 NSCLC, 44.5%; in the test on NCI-H522 lung it was 53.5%. The growth with 786-0 renal is 77.8%; in the test on COLO 205 colon it was 83.6%; in the test on DU-145 prostate, 93.1%; with K-562 leukemia it was 42%; in the test with MALME-3M melanoma it was 87%; in the test on MDA-MB-231 breast, 74.6%. Further, the growth in the test with RXF 393 renal is 91.3%; with SF-268 CNS it was 78%; in the test with SF-295 CNS, 58.8%; in the test with SF-539 CNS, 85.3%; in the test with UACC-257 melanoma, 74%; in the test with M14 melanoma it was 70.5%.

Take `COc1ccc(/C=C/C(=O)c2cc3c(N)c(C(=O)Nc4ccc(OC)cc4)sc3nc2C)cc1`: the growth is 32.7% in the test on NCI-H23 lung; 36.4% with NCI-H322M lung; 49.2% in the test with HOP-62 NSCLC; -6.51% (active) in the test on NCI-H460 lung; -29.6% (active) in the test on NCI-H522 lung; 13.5% with A549/ATCC NSCLC. In addition, the growth with 786-0 renal is 27.7%; with COLO 205 colon, -47.7% (active); with DU-145 prostate, 17.5%; in the test on K-562 leukemia, 17.9%; with MALME-3M melanoma, 49.1%; with MDA-MB-231 breast, 24.7%. The growth in the test on RXF 393 renal is -14.4% (active); with SF-268 CNS, 39.5%; in the test on SF-295 CNS it was 11.6%; in the test on SF-539 CNS, -25.5% (active); with UACC-257 melanoma, 55.3%; in the test with M14 melanoma it was 10.2%.

For the molecule `O=C(Cn1nnc2ccccc21)Nc1ccc(-c2nc3ccccc3s2)cc1`, the growth in the test on NCI-H23 lung was 80.7%; in the test on NCI-H322M lung, 103%; with HOP-62 NSCLC, 101%; in the test on NCI-H460 lung, 83%; in the test with HOP-92 NSCLC it was 73.1%; in the test on NCI-H522 lung, 79.3%. For the same molecule, the growth in the test on A549/ATCC NSCLC is 93.6%; in the test with 786-0 renal, 95%; with COLO 205 colon, 105%; in the test with DU-145 prostate it was 74%; in the test on K-562 leukemia it was 55.2%; with MALME-3M melanoma it was 96.9%. Further, the growth was 94.7% in the test on MDA-MB-231 breast; 99.9% in the test with RXF 393 renal; 92.4% with SF-268 CNS; 84.7% in the test with SF-295 CNS; 71.2% with SF-539 CNS; 94.5% with UACC-257 melanoma. Moreover, the growth in the test on M14 melanoma is 90.6%.

As to `COCC[C@H]1CCC/C=C/[C@@H]2C[C@H](O)C[C@H]2[C@H](O)/C=C/C(=O)O1`, the growth with NCI-H23 lung was 6.07% (active); with NCI-H322M lung, 29.7%; in the test on HOP-62 NSCLC, 31.5%; in the test on NCI-H460 lung it was 15.1%; in the test with HOP-92 NSCLC, -8.55% (active); with NCI-H522 lung, -28.6% (active). Moreover, the growth with A549/ATCC NSCLC was 13.6%; in the test on 786-0 renal it was -45.9% (active); in the test with COLO 205 colon, -64.4% (active); with DU-145 prostate, 6.25% (active); with K-562 leukemia, 10.4%; in the test with MALME-3M melanoma it was -24.4% (active). Moreover, the growth with MDA-MB-231 breast is -85.5% (active); with RXF 393 renal it was -4.97% (active); in the test on SF-268 CNS, 12.6%; in the test on SF-295 CNS, -2.69% (active); in the test on SF-539 CNS, 28.3%; with UACC-257 melanoma, 16.7%. The growth in the test with M14 melanoma is 9.75% (active).

For `COC(=O)c1c2c(n3ccc(C)cc13)C(=O)c1ccccc1C2=O`, the growth in the test with NCI-H23 lung was 50.9%; with NCI-H322M lung, 22.1%; in the test on HOP-62 NSCLC, 78.4%; with NCI-H460 lung it was 4.07% (active); in the test with HOP-92 NSCLC it was 76.7%; in the test with NCI-H522 lung, 47.5%. In addition, the growth in the test on A549/ATCC NSCLC is -41.6% (active); in the test on 786-0 renal it was 80.3%; in the test with COLO 205 colon it was 42.5%; in the test on DU-145 prostate, 75.2%; in the test with K-562 leukemia it was 60.8%; in the test with MALME-3M melanoma, 62.2%. Moreover, the growth in the test on MDA-MB-231 breast was 77.9%; in the test on RXF 393 renal, 75.9%; in the test on SF-268 CNS it was 74.9%; with SF-295 CNS, 67.6%; with SF-539 CNS, 94.8%; with UACC-257 melanoma, 72.4%. Also, the growth in the test on M14 melanoma is 63.5%.

On to `COc1ccc(/C(C)=C(\c2ccc(OCCN3CCCCCC3)cc2)c2ccc(OC(=O)c3ccccc3)cc2)cc1`, for which the growth with NCI-H23 lung is 52.2%; with NCI-H322M lung, 80.5%; in the test with NCI-H460 lung, 10.2%; with HOP-92 NSCLC, 54.4%; in the test with NCI-H522 lung, 68.3%; in the test on A549/ATCC NSCLC it was 41.1%. Besides, the growth in the test on 786-0 renal is 27.5%; with COLO 205 colon, 12.4%; with DU-145 prostate it was 71.8%; with K-562 leukemia, 1.82% (active); in the test on MALME-3M melanoma, 22.7%; in the test on MDA-MB-231 breast it was 52.6%. Also, the growth with RXF 393 renal is 16.4%; in the test on SF-268 CNS it was 44.4%; in the test with SF-295 CNS it was 20.6%; in the test with SF-539 CNS it was 45.2%; in the test on UACC-257 melanoma it was -15.5% (active); in the test with M14 melanoma, -39% (active).
